# Reference: article PMC11062913
# Tests used:
# Histone H3.2 [1] = target: Histone H3.2 (UniProt P84233); assay: cross-link between two proteins; cross-linking mass spectrometry
# Histone H3.2 [2] = target: Histone H3.2 (UniProt P84233); assay: cross-linking mass spectrometry
# Histone H4 = Histone H4 (UniProt P62799); assay: cross-linking mass spectrometry
# [3] = target: Transcription elongation factor A protein 1 (UniProt P23193); assay: cross-link between two proteins; cross-linking mass spectrometry
# Histone H2A type 1 [4] = target: Histone H2A type 1 (UniProt P06897); assay: cross-linking mass spectrometry
# [5] = target: DNA-directed RNA polymerase II subunit RPB7 (UniProt P62487); assay: cross-link between two proteins; cross-linking mass spectrometry
# Histone H2A type 1 [6] = target: Histone H2A type 1 (UniProt P06897); assay: as above
# Histone H2B 1.1 = Histone H2B 1.1 (UniProt P02281); assay: as above
# [7] = target: Transcription elongation factor SPT4 (UniProt P63272); assay: cross-link between two proteins; cross-linking mass spectrometry; two-hybrid or complementation screen
substance,measurement,setting,value
"DNA-directed RNA polymerase II subunit RPB7, P62487",listed as a hit,Histone H3.2 [1],yes
"Histone H2A type 1, P06897",listed as a hit,Histone H3.2 [2],yes
same,listed as a hit,Histone H4,yes
same,listed as a hit,[3],yes
"Histone H2B 1.1, P02281",listed as a hit,Histone H2A type 1 [4],yes
same,listed as a hit,Histone H3.2 [2],yes
same,listed as a hit,Histone H4,yes
"Transcription elongation factor A protein 1, P23193",listed as a hit,Histone H3.2 [1],yes
"Transcription elongation factor SPT5, O00267",listed as a hit,[5],yes
same,listed as a hit,Histone H2A type 1 [6],yes
same,listed as a hit,Histone H2B 1.1,yes
same,listed as a hit,Histone H3.2 [1],yes
same,listed as a hit,[7],yes
"Histone H4, P62799",listed as a hit,Histone H3.2 [1],yes
